Source: article PMC4336329 (PLoS ONE, 2015)
The campaign covered roughly 310,000 compounds. About 14,000 (4.5%) showed an effect of 50% or more. The effect is printed as a negative number. Shown is part of a subset that was picked to be rich in strong results.

molecular target: human ether-à-go-go-related gene (hERG) potassium channel (human, UniProt Q12809); experiment: primary screen, population patch clamp on CHO cells stably expressing hERG; higher = less effect of the substance
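Further: peak tail current of the secondary pulse compared with the same well before compound.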

human ether-à-go-go-related gene (hERG) potassium channel, sequence (Q12809 whole entry, looked up): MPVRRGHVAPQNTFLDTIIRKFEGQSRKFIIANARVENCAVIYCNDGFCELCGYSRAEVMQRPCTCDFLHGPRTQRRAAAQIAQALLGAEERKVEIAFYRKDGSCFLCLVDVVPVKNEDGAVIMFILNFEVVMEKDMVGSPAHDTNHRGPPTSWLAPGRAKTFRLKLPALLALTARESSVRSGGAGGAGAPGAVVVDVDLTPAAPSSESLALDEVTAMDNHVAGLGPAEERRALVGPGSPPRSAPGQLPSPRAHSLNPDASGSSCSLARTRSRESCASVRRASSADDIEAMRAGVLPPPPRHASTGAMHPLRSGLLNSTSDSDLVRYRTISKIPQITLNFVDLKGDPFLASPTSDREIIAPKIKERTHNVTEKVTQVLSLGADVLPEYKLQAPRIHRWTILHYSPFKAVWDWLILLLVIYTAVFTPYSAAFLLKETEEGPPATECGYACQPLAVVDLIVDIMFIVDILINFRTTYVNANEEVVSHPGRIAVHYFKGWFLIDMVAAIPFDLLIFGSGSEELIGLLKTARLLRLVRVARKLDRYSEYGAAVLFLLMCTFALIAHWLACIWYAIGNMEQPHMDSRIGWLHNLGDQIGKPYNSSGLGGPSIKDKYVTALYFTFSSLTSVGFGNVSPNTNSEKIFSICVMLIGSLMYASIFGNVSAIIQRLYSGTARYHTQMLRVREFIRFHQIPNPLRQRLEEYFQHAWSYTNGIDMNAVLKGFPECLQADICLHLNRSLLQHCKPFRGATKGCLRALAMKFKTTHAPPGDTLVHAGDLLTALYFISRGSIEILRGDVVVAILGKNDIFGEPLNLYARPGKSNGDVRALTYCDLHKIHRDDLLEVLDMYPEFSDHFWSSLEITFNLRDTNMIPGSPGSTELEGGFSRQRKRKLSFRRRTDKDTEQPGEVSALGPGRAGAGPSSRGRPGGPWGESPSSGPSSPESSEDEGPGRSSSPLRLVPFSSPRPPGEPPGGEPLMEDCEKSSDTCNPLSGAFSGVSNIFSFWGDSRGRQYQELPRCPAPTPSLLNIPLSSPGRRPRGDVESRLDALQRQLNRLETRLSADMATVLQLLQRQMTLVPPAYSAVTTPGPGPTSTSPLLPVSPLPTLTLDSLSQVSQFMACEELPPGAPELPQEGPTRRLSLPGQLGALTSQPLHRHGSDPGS

Row | Compound | hERG current change (%, negative = inhibition) at 10uM
1 | O=C(c1nc2ccccn2c1CN1CCC(Cc2ccccc2)CC1)N1CCCC1 | -70.7%
2 | Cc1nc2cc(-c3ccc(Cl)cc3)nn2c(C)c1CCC(=O)NC(C)c1ccc2c(c1)OCCO2 (centres unmarked) | -23.8%
3 | CCn1c(CNC(=O)c2ccc(OC)c(OC)c2)nnc1SCC(=O)c1ccc(OC)cc1 | -0.747%
4 | COc1ccc(C(=S)N2CCOCC2)cc1OC(=O)c1cccc([N+](=O)[O-])c1 | -39.9%
5 | CCOC(=O)C(NC(=O)Nc1cccc(C)n1)(OCC(F)(F)F)C(F)(F)F (centres unmarked) | 5.06%
6 | COc1ccc(OCc2cc(C(=O)N3CCN(CC(=O)N(C)C)CC3)no2)c(Cl)c1 | -13.4%
7 | O=C(Cn1c(CN2CCCCC2)nc2ccccc2c1=O)NCc1ccco1 | -15.4%
8 | Cc1ccc(C)c2nc3sc(C(=O)O)cc3cc12 | 20.9%
9 | COc1ccc(-c2oc3cccnc3c2C#CCO)cc1 | 9.84%
10 | CCCCCC(=O)N1CCN(CCN=CC2=C(O)CC(c3ccc(OC)cc3)CC2=O)CC1 (centres unmarked) | -74.1%
11 | COc1cccc(CN2CCN(C(=O)c3cccs3)CC2)c1OC | -4.33%
12 | COC(=O)CSc1nnc(CNS(=O)(=O)c2ccc(C)cc2)n1C | 1.97%
13 | CCOc1ccc(CCNC(=O)C2CCCN(c3nn4c(=O)cc(C)nc4s3)C2)cc1 (centres unmarked) | -24.2%
14 | CC(NC1CCN(Cc2ccccc2)CC1)c1ccc(F)cc1 (centres unmarked) | 3.46%
15 | O=C(CCCn1c(SCc2cc(=O)n3cc(Cl)ccc3n2)nc2ccccc2c1=O)NCC1CCCO1 (centres unmarked) | -53.7%
16 | COc1ccc(OC)c(/C=C/C(=O)N(C)CC(=O)Nc2cc(C)ccc2C)c1 | -15.1%
17 | COc1ccc(N=CC2=C(Nc3ccc(OC)cc3)c3c(C)nn(-c4ccccn4)c3CC2)cc1 | -16.4%
18 | NC(=O)c1noc(C(=O)N(CC(=O)NC2CCCC2)Cc2ccc3c(c2)OCO3)c1N | -7.94%
19 | COc1cccc(CC2(CO)CCCN(Cc3ccc(CO)o3)C2)c1 (centres unmarked) | -7.04%
20 | CCOc1cc(C(=O)OCC(=O)Nc2cc(C)on2)cc(OCC)c1OCC | 2.29%
21 | O=C(CN(C(=O)C1CSC(=O)C1)c1cccc(F)c1)NCc1ccc2c(c1)OCO2 (centres unmarked) | -14.7%
22 | Cc1ccc(CN2CCN(Cc3cccn3-c3ccc(Cl)cn3)CC2CCO)o1 (centres unmarked) | -23.3%

Row | Compound | hERG current change (%, negative = inhibition) at 10uM
23 | CC(=O)Nc1cccc(C(=O)OC(C)C(=O)N2CCc3ccccc32)c1 (centres unmarked) | -33.2%
24 | COc1ccc(-c2cc(=O)oc3cc(OC(C)C(=O)Nc4ccc(CN5CCOCC5)cc4)ccc23)cc1 (centres unmarked) | -0.104%
25 | Cc1ccccc1CSc1nnc(-c2cccs2)n1Cc1ccco1 | -41.7%
26 | Cc1nc2ccn(Cc3ccccc3)c(=O)c2cc1C(=O)N1CCN(c2ccc(F)cc2)CC1 | -78.5%
27 | COc1cccc(CNC(=O)Cc2c(C(=O)O)[nH]c3ccccc23)c1 | 8.83%
28 | Cc1cc(NC(=O)CSc2nnc(Cn3c(=O)sc4ccccc43)n2-c2ccccc2C)no1 | 2.54%
29 | O=S(=O)(c1ccc(S(=O)(=O)N2CCN(C/C=C/c3ccccc3)CC2)cc1)N1CCCC1 | 11.6%
30 | COc1cccc(CC2(CO)CCN(CC3=CC[C@H]4C[C@@H]3C4(C)C)CC2)c1 | -44.2%
31 | Clc1ccc(C[n+]2cc(-c3ccccc3)n3c2CCCCC3)c(Cl)c1.[Br-] | -74.4%
32 | CCN1C(=O)[C@H]2[C@@H](c3ccc(C)cc3)N3C(=O)N(c4ccc(C(F)(F)F)cc4)C(=O)[C@@]3(Cc3ccccc3)[C@H]2C1=O | 16.3%
33 | OCCC1CN(Cc2ccc3nonc3c2)CCN1Cc1ccsc1 (centres unmarked) | -66.1%
34 | Cc1nc2cc(-c3cccc(F)c3)nn2c(C)c1CCC(=O)NC(C)CCc1ccco1 (centres unmarked) | -70.6%
35 | CCCc1cc(=O)oc2cc(C)cc(OCC(=O)Nc3cccnc3)c12 | -0.927%
36 | NC(=O)C1(S(=O)(=O)c2ccccc2)CCCCC1 | 13.2%
37 | COc1ccc(NC(=O)C(c2ccccc2)N(C)C(=O)c2cnccn2)cc1 (centres unmarked) | 1.47%
38 | COCc1cc(CN2CCN(Cc3ccsc3)C(CCO)C2)ccc1OC (centres unmarked) | -82.9%
39 | Cc1ccc(NC(=O)C[n+]2cc(-c3ccc(C)cc3)n3c2CCC3)cc1.[Cl-] | -70%
40 | Cc1ccc(NC(=O)c2ccc(Oc3ncccn3)cc2)cc1 | 12.2%
41 | Cc1ccc(CN2CCCC(CO)(Cc3ccccc3C)C2)s1 (centres unmarked) | -37.7%
42 | Cn1c(C(=O)N2CCC(C(=O)N3CCN(Cc4ccc5c(c4)OCO5)CC3)CC2)cc2sccc21 | -60.6%
43 | CC(=O)OC1N=C(c2ccc(Cl)cc2)c2cc(Br)ccc2NC1=O (centres unmarked) | -55%
44 | CCOC(=O)CNC(=S)N(CCCN1CCCCC1)Cc1cccs1 | -62.6%

Row | Compound | hERG current change (%, negative = inhibition) at 10uM
45 | COc1ccccc1C(=O)COC(=O)c1ccccc1OCC(=O)Nc1ccc(SC(F)F)cc1 | 12.6%
46 | Cc1ccc2nc(SCC(=O)N3CCC(C)CC3)nc(=O)n2c1 | -9.74%
47 | CN(C)CCCNc1c2c(nc3cc(-c4cccc(F)c4)nn13)CCC2 | -69.1%
48 | Cc1ccccc1C(=O)c1cccn1CC(=O)N1CCCCC1 | 10.6%
49 | C=CCn1cnc2c(sc3nc(C)cc(C)c32)c1=O | -6.75%
50 | CCOC(=O)c1oc2ccc(CNC(C)(C)C)c(Cl)c2c1C.O=C(O)C(=O)O | -5.61%
51 | COc1ccccc1N1CCN(CC(O)COc2ccc3c(c2)CCC3)CC1.Cl (centres unmarked) | -74.2%
52 | CC(C)CCN1CCN(CC#Cc2ccccc2)CC1CCO (centres unmarked) | -49.9%
53 | OCCN(Cc1ccccc1)Cc1ccc(C(F)(F)F)cc1 | -3.33%
54 | CCOC(=O)N1CCN(S(=O)(=O)c2c[nH]c(C(=O)OC)c2)CC1 | 12%
55 | c1ccc(CCN2CN=C(Nc3nc4ccccc4s3)NC2)cc1 | -1.49%
56 | COc1cc(C(=O)NCCN2CCOCC2)cc(OC)c1OC | 8.25%
57 | O=C(Cn1nnc2ccccc2c1=O)Nc1cc(C(F)(F)F)ccc1N1CCOCC1 | -14.5%
58 | CC1(C)Cc2c(sc(NC(=O)c3ccc4ncsc4c3)c2C(N)=O)C(C)(C)N1 | -30.5%
59 | CC(NC(=O)Nc1ccccc1)C(c1cccs1)N1CCN(C)CC1 (centres unmarked) | -17.8%
60 | O=[N+]([O-])c1ccc(S(=O)(=O)NCCCc2ccccc2)cc1 | -64.6%
61 | COc1ccc2cc3cc(C(=O)NCCN4CCN(c5ccccc5F)CC4)oc3nc2c1 | -15.8%
62 | NCc1cccc(CNc2ccc([N+](=O)[O-])cc2C(N)=O)c1 | -19.9%
63 | CCOC(=O)C1(Cc2ccc(Cl)cc2)CCN(C(=O)C2=NNC(=O)CC2)CC1 | -69.6%
64 | O=C(CN1CCOCC1)Nc1ccccc1Sc1ccccc1 | -31.3%
65 | Cc1nc2sc3c(c2c(=O)[nH]1)CCC3 | 12.1%
66 | COc1ccc(OC)c(S(=O)(=O)NCC(c2ccc3c(c2)OCO3)N2CCOCC2)c1 (centres unmarked) | -28.4%

Row | Compound | hERG current change (%, negative = inhibition) at 10uM
67 | COc1ccc(Cl)cc1NC(=O)CNCC(c1ccccc1)N(C)C.O=C(O)C(=O)O (centres unmarked) | -73.9%
68 | O=C(NC(=S)Nc1ccccc1N1CCN(C(=O)c2ccccc2)CC1)c1cccs1 | 9.73%
69 | CC(C)Cc1ccc([C@H](C)C(=O)O)cc1 | 7.11%
70 | CCCc1cc(-n2ccnc2C)n2c(nc3ccccc32)c1C#N | 0.616%
71 | N#CCCN1CCN(S(=O)(=O)c2ccc(S(=O)(=O)N3CCCC3)cc2)CC1 | 4.66%
72 | CN1CCN(C(c2cccs2)c2nnnn2Cc2ccc(F)cc2)CC1.Cl (centres unmarked) | -13.1%
73 | Cc1ccc(C(=O)Nc2ccc(S(=O)(=O)Nc3ncccn3)cc2)cc1[N+](=O)[O-] | 13.4%
74 | CN1CCN(C2=C(NS(=O)(=O)c3ccccc3)C(=O)c3ccccc3C2=O)CC1 | 2.75%
75 | N#CC1=C(N)Oc2n[nH]c(-c3cccs3)c2C1C1CCCCC1 (centres unmarked) | 8.73%
76 | CC(c1nccs1)N(C)C(=O)c1ccc(OC2CCN(CCc3ccccc3)CC2)cc1 (centres unmarked) | -51.4%
77 | O=C(NCCc1ccccc1F)C1CC(=O)N(c2ccccc2)C1 (centres unmarked) | 1.17%
78 | O=C(COC(=O)CC1CC2CCC1C2)Nc1ccc(F)cc1 (centres unmarked) | -22.4%
79 | O=C(NCCO)/C(=C\c1ccco1)NC(=O)c1ccco1 | 1.44%
80 | NC(=O)c1nsc(C(=O)N(Cc2cccnc2)C(C(=O)NCc2ccc(F)cc2)c2ccc(F)cc2)c1N (centres unmarked) | 0.71%
81 | O=C(Nc1ccccc1OC(F)F)c1cccc(S(=O)(=O)N2CCCC2)c1 | -23.6%
82 | O=[N+]([O-])c1cccc(/C=N/NC2=NCCCCC2)c1 | -83%
83 | Cc1cc(F)ccc1NS(=O)(=O)c1c(C)nc2scc(C)n2c1=O | -35.8%
84 | CCc1nnc(NC(=O)CCN2C(=O)CCC2=O)s1 | -8.3%
85 | COc1ccc(C(=O)NCC(=O)NCC(=O)OCC(=O)c2ccc(Br)cc2)cc1 | 15.3%
86 | Cc1ccc(Cl)cc1N1CCN(CCN)CC1 | -0.374%
